Laboratory results from PubChem BioAssay.
Unmarked numbers belong to inactive results. No rule for the calls is given here.

target: Pantothenate synthetase (Mycobacterium tuberculosis (strain ATCC 25618 / H37Rv)) (UniProt P9WIL5); assay: Coupled enzyme confirmation of inhibitors against recombinant Mtb PanC (AID 375); details: coupled enzyme assay; at 10 µM, stronger effect = higher value;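 also: 0% = full reaction with vehicle and 100% = no enzyme background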
Sequence (P9WIL5 whole entry, looked up): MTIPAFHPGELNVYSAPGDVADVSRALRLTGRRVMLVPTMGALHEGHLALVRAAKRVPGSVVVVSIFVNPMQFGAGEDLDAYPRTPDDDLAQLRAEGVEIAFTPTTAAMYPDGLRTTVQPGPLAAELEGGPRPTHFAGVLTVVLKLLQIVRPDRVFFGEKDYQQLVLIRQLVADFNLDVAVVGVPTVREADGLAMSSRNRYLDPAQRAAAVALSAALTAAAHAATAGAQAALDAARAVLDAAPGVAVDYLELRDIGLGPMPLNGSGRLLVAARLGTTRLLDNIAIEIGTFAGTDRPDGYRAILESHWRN

Row | SMILES | inhibition [%]
1 | Nc1cc(-c2ccccc2)ccc1O | 1
2 | COc1ccc(NC(=O)CC2Oc3ccccc3NC2=O)cc1 (configuration not stated) | 0
3 | COc1ccc(N(CC(=O)Nc2ccc3c(c2)OCO3)S(=O)(=O)c2c(C)nn(C)c2C)cc1 | 0
4 | O=C(c1csc2ccccc12)N1CCCCCC1 | 2
5 | O=C(NCCN1CCOCC1)NC1(C(F)(F)F)Oc2ccc(Cl)cc2O1 (configuration not stated) | 0
6 | CCOc1ccccc1N1CCN(S(=O)(=O)c2cccc3nsnc23)CC1 | 0
7 | Cc1cc(C)nc(/N=C2\NC(=O)CC(C(=O)O)N2c2ccc(Cl)cc2)n1 (configuration not stated) | 0
8 | COCCOC(=O)c1c(C)oc2ccc(NS(=O)(=O)c3ccc(F)cc3)cc12 | 3
9 | COc1ccc2c(c1)C(C)=CC(C)(C)N2C(=O)C(C)N1C(=O)c2ccccc2C1=O (configuration not stated) | 4
10 | CC1=NS(=O)(=O)c2cc(Cl)ccc2N1 | 6
11 | CS(=O)(=O)N1CCN(c2ccccc2NC(=O)c2cccs2)CC1 | 2
12 | CCCOc1cccc(C(=O)N(Cc2ccco2)C2CCS(=O)(=O)C2)c1 (configuration not stated) | 0
13 | Cc1nonc1NC(=O)c1ccccc1Br | 1
14 | CCN(CC)c1ccc(-c2c(C#N)c(N)nc(OC)c2C#N)cc1 | 0
15 | COc1ccccc1-c1cc2nc(C)c(CCC(=O)NCc3ccco3)c(C)n2n1 | 0
16 | CS(=O)(=O)Nc1ccc(C(=O)NCc2ccc3c(c2)OCO3)cc1 | 4
17 | COc1ccc(OC)c(C(=O)CSc2nnc(-c3ccc(OC)c(OC)c3)o2)c1 | 11
